In PubChem BioAssay (NCI):
The panel holds about 79,000 compounds, 15% with a hit somewhere; the sample as a whole holds those more often. Values without a mark were called inactive. Calls of active or inactive are those of the source. Cut-off read from the data, not from the text of the source: active = growth inhibition above about 70%; inactive = the rest.

Key:
[1] = NCI Yeast Anticancer Drug Screen. Data for the rad50 strain (AID 155);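 note: 0% = growth of vehicle-only cultures of the same strain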; details: S. cerevisiae rad50 strain growth inhibition, active compounds read high
Summary of the method: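 Vehicle-treated cultures provide the reference for the growth inhibition reported for compound-exposed, repair-deficient yeast.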

[2] = NCI Yeast Anticancer Drug Screen. Data for the mec2-1 strain (AID 157); details: S. cerevisiae mec2-1 strain, active compounds read high
Summary of the method: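 Readout is yeast growth inhibition, normalised to vehicle-treated controls, in the mec2-1 strain exposed to compound.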

[3] = NCI Yeast Anticancer Drug Screen. Data for the sgs1 mgt1 strain (AID 161);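 note: 0% = growth of cultures given vehicle only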; details: S. cerevisiae sgs1 mgt1 strain, active compounds read high
Summary of the method: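 Yeast cells carrying a defined DNA-repair defect were exposed to test compounds. Growth inhibition was measured relative to vehicle-treated controls.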

[4] = NCI Yeast Anticancer Drug Screen. Data for the cln2 rad14 strain (AID 165);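 note: 0% = growth equal to vehicle treated cultures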; details: S. cerevisiae cln2 rad14 strain, active compounds read high
Summary of the method: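 Relative to vehicle controls, growth inhibition of compound-treated cln2 rad14 yeast was recorded.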

[5] = NCI Yeast Anticancer Drug Screen. Data for the bub3 strain (AID 167); details: S. cerevisiae bub3 mutant strain, active compounds read high
Summary of the method: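 Mutant yeast screening strain plus compound; vehicle-treated cultures serve as the 0% inhibition reference.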

[6] = NCI Yeast Anticancer Drug Screen. Data for the mlh1 rad18 strain (AID 175); details: S. cerevisiae mlh1 rad18 strain growth inhibition, active compounds read high
Summary of the method: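 Test agents were incubated with a yeast strain of defined genotype (DNA damage repair defect). Inhibition of growth was derived by comparison with vehicle-exposed cultures.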

[7] = at 5.0 µM (retest, dose inferred, filed as 0.5)
[8] = at 50.0 µM (retest, dose inferred, filed as 5.0)

SMILES | growth inhibition [1, 7] [%] | growth inhibition [1, 8] | growth inhibition ([1]; at 50.0 µM) | growth inhibition [2, 7] | growth inhibition [2, 8] | growth inhibition ([2]; at 50.0 µM) | growth inhibition [3, 7] | growth inhibition [3, 8] | growth inhibition ([3]; at 50.0 µM) | growth inhibition [4, 7] | growth inhibition [4, 8] | growth inhibition ([4]; at 50.0 µM) | growth inhibition [5, 7] | growth inhibition [5, 8] | growth inhibition ([5]; at 50.0 µM) | growth inhibition [6, 7] | growth inhibition [6, 8] | growth inhibition ([6]; at 50.0 µM)
COc1ccc(/C(Cl)=C(\c2ccc(OCCN(C)C)cc2)c2ccc(OC(=O)C(C)(C)C)cc2)cc1 | 23 | 23% | 91.8% (active) | 17% | 17% | 92% (active) | 18% | 18% | 92.3% (active) | 10% | 10% | 60.4% | 20% | 20% | 89.4% (active) | 1% | 1% | 90% (active)
O=c1oc(-c2ccc(Cl)cc2[N+](=O)[O-])nc2ccccc12 | 16 | 10% | 77.2% (active) | 17% | -1% | 63.6% | 5% | 6% | 70.3% (active) | 31% | 5% | 39.2% | -6% | 6% | 66.5% | -23% | -13% | 68.5%
CCCCCCCCCCOC(=O)c1ccccn1 | -6 | 93% (active) | 34.1% | -3% | 94% (active) | 42.7% | -3% | 60% | 37.5% | -3% | 75% (active) | 17.2% | 0% | 80% (active) | 43.2% | -2% | 83% (active) | 62.5%
O=C(C[P+](c1ccccc1)(c1ccccc1)c1ccccc1)c1ccc(Br)cc1 | 67 | 96% (active) | 98.8% (active) | 53% | 98% (active) | 97.4% (active) | 82% (active) | 99% (active) | 96.8% (active) | 22% | 96% (active) | 95.9% (active) | 62% | 97% (active) | 97.7% (active) | 69% | 97% (active) | 96% (active)
CCOP(=O)(OCC)C(NC(=O)OCC(Cl)(Cl)Cl)n1nnc(C(=O)OC)c1C(=O)OC (configuration not stated) | -7 | 79% (active) | -8.8% | -4% | 46% | 4.15% | -6% | 89% (active) | 10.6% | -3% | 69% | 36.4% | -1% | 92% (active) | -0.7% | -1% | 70% (active) | -1.15%
CCOC(=O)C(=Cn1c(=S)[nH]c2ccc([N+](=O)[O-])cc21)C(=O)OCC | 33 | 53% | -36.2% | 17% | 22% | -35.2% | 33% | 41% | 0.75% | 20% | 25% | 13.9% | 26% | 29% | -37.2% | 33% | 46% | -40.2%
CS/C(=N\C(=S)N(C)C)N(c1ccccc1)c1nc(=[N+](C)C)ss1 | 27 | 98% (active) | 98.5% (active) | 13% | 67% | 99.5% (active) | 38% | 98% (active) | 97.9% (active) | 1% | 99% (active) | 86.1% (active) | 27% | 97% (active) | 98.8% (active) | 22% | 98% (active) | 98.7% (active)
O=[N+]([O-])c1ccc2c(Nc3ccccc3-c3ccccc3Nc3c4ccccc4nc4cc([N+](=O)[O-])ccc34)c3ccccc3nc2c1 | 29 | 96% (active) | 90.9% (active) | 22% | 98% (active) | 90% (active) | 18% | 98% (active) | 91% (active) | 30% | 98% (active) | 90.8% (active) | 27% | 98% (active) | 87.4% (active) | 38% | 96% (active) | 88.9% (active)
C=CS(=O)(=O)c1ccc(Cl)cc1 | -116 | 97% (active) | 99.7% (active) | -19% | 98% (active) | 99.7% (active) | -23% | 98% (active) | 99.2% (active) | -42% | 98% (active) | 99.1% (active) | -34% | 98% (active) | 99.4% (active) | -73% | 97% (active) | 99% (active)
S=c1c2ccccc2[nH]c2ccccc12 | -3 | 86% (active) | 89.2% (active) | -6% | 62% | 63% | -2% | 83% (active) | 60.6% | -7% | 46% | 75.3% (active) | 8% | 33% | 88.8% (active) | -5% | 88% (active) | 85.5% (active)
CCc1nc2ccc(N=NN(C)C)cc2[nH]1 | 21 | 73% (active) | 84.5% (active) | 19% | 80% (active) | 92% (active) | 18% | 96% (active) | 74.2% (active) | 22% | 87% (active) | 88.1% (active) | 18% | 97% (active) | 88.5% (active) | 24% | 91% (active) | 91.3% (active)
O=C(O)/C(=C\c1ccc(O)cc1)c1cccc2ccccc12 | 31 | 18% | 45.3% | -2% | 36% | 37.6% | -2% | 12% | 5.5% | 3% | 27% | 76.2% (active) | -21% | 22% | 61.5% | -4% | 49% | 48%
CCC(C)CNCCCCCNc1cc(OC)cc2cccnc12 (configuration not stated) | 37 | 67% | 45.5% | 35% | 62% | 43.9% | 38% | 87% (active) | 66.5% | 47% | 57% | 48.2% | 39% | 75% (active) | 90.3% (active) | 29% | 53% | 70.3% (active)
CN(C)c1ccc(-c2c(C#N)c(-c3ccccc3)n(NS(=O)(=O)c3ccccc3)c(=O)c2C#N)cc1 | 19 | 36% | 71% (active) | 23% | 32% | 75.5% (active) | 34% | 50% | 75.2% (active) | 44% | 53% | 80.8% (active) | 54% | 51% | 76.2% (active) | 17% | 31% | 72.2% (active)
CCOC(=O)C12CCSC1C1(C#N)C(C#N)=CC2(N=P(c2ccccc2)(c2ccccc2)c2ccccc2)n2c(=O)n(-c3ccccc3)c(=O)n21 (configuration not stated) | 45 | 29% | 68% | 93% (active) | 18% | 39.9% | 28% | 8% | 59.9% | 32% | 34% | 58.5% | 96% (active) | 46% | 88.5% (active) | 46% | 31% | 53.9%
CNC(=O)NC(c1cc(OC)c(OC)c(OC)c1)c1cc2c(cc1O)OCO2 (configuration not stated) | -15 | -9% | 17.2% | -1% | -8% | 13.4% | -14% | 5% | -0.1% | -28% | -15% | 23.6% | -16% | -4% | -1.6% | -19% | -5% | 16.8%
Cc1ccc(C2(O)CCN(Cc3ccccc3)CC2)cc1 | 30 | 85% (active) | 56.5% | 39% | 99% (active) | 8.3% | 47% | 72% (active) | 70% (active) | 75% (active) | 89% (active) | 61.8% | 64% | 81% (active) | 41% | 37% | 98% (active) | 47%
O=C(/C(=C\c1ccccc1)c1ccccc1)c1ccc(Br)cc1 | 7 | -9% | 10.2% | 3% | 4% | -16.2% | 4% | 5% | 24.6% | 0% | -8% | 47.1% | 1% | 9% | 11.8% | -8% | 2% | 17.4%
CC(=O)[C@H]1CC[C@H]2[C@@H]3CC[C@H]4C[C@@H](N5CCOCC5)CC[C@]4(C)[C@H]3CC[C@]12C | 54 | 63% | 73.3% (active) | 61% | 76% (active) | 36.5% | 70% (active) | 87% (active) | 83.5% (active) | 52% | 30% | 87.5% (active) | 49% | 81% (active) | 59.5% | 76% (active) | 69% | 74.8% (active)
